# Luminol counter – quenches luminol chemiluminescence in Nox1 counter-screen. 16,000 compounds, 0.4% hits. HRP/luminol/H2O2 chemiluminescence counterscreen. inhibition, % at 6.7 µM. AID 1823; also: reference of the scale not given here
# S1P1 ag – S1P1 (human) receptor agonism. P21453. S1P1 agonist cell-based reporter assay. activation, % at 4.5 µM. 16,000 compounds, 1.5% hits; in the data active = activation above about 80%
# NOTCH ag – NOTCH pathway agonism; NOTCH signaling luciferase reporter cells, luminescence; activation, % at 2.5 µM; 15,000 compounds, 0.4% hits; AID 434982; in the data active = activation above about 2.2%
# Nox1 inh – human Nox1 inhibition. HT29 cells, luminol chemiluminescence ROS. Q9Y5S8. 16,000 compounds, 0.81% hits. inhibition, % at 6.7 µM
# Target sequence (Q9Y5S8 whole entry, looked up): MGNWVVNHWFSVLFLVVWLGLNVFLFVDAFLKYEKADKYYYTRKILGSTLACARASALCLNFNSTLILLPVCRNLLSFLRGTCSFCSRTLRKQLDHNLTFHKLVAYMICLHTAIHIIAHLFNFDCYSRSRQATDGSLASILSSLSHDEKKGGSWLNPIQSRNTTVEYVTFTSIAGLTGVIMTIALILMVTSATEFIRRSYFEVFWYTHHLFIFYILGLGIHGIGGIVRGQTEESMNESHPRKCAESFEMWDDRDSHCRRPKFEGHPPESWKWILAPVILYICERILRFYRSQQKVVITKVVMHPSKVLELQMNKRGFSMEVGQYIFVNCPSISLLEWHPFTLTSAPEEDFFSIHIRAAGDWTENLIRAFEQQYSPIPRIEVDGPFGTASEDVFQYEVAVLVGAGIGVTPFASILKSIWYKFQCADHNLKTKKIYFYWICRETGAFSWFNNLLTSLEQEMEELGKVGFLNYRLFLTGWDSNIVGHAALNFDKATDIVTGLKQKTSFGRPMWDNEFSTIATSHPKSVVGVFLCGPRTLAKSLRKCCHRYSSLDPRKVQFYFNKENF
# rat GALR2 agon – GALR2 (rat) receptor agonism; cell-based GALR2 agonist screen; activation, % at 10 µM; 16,000 compounds, 0.5% hits; AID 833; in the data active = activation above about 15%
# PME-1 Maybridge – Maybridge compound blocking human PME-1; AID 2291; recombinant PME-1, FP-Rh probe fluorescence polarization; Q9Y570; inhibition, % at 9 µM; 16,000 compounds, 0.5% hits; in the data active = inhibition above about 30%
# * = called active by the depositor; · = not tested or not shown. In the library only some 3.8% were active in any assay of this set; here they are far more common. Rule as the data show it, unless noted: active = inhibition above about 75%; inactive = the rest.
SMILES,Luminol counter,S1P1 ag,NOTCH ag,Nox1 inh,rat GALR2 agon,PME-1 Maybridge
Oc1[nH]c2ccccc2c1N=Nc1nc(-c2ccc(Br)cc2)cs1,12.3,82.5*,-0.3,-1.6,-7.2,13.8
O=C(CSc1nnc(SCC(=O)c2cccc([N+](=O)[O-])c2)s1)c1cccc([N+](=O)[O-])c1,92.2*,26.5,-0.1,17.6,-9.2,4.0
CSC(SC)=C(C#N)C(=O)c1ccco1,0.9,18.2,0.8,-25.2,-13.0,-2.2
COC(=O)C1=C(C)Nc2[nH]ncc2C1c1ccccc1 (centres undefined),4.1,9.7,-0.6,-18.4,-6.4,42.9*
FC(F)(F)c1cnc(NCc2cccnc2)c(Cl)c1,-2.1,10.8,0.4,-22.6,-8.6,0.5
CCCCCCCCCCCC(=O)Nc1cc(OC)ccc1OC,-7.3,0.3,-0.3,-13.5,-4.9,4.4
CC[n+]1c(C)csc1Nc1ccc(N2CC(C)OC(C)C2)cc1 (centres undefined),11.9,8.1,0.2,104.6*,-4.8,3.2
O=C(Cn1c2c(c(=O)n3ncnc13)CCC2)N/N=C/c1cccs1,-2.3,-8.1,0.1,-24.3,-6.0,1.5
C/C(=N\N=C(/N)SCc1cc(F)cc2c1OCOC2)c1ccc(C)nc1,2.4,90.0*,-0.9,-11.6,-5.6,-0.3
N=C(N)SCc1csc2ccccc12,-5.8,19.7,2.4*,23.7,-11.6,3.2
Cc1noc(/C=C/c2sccc2C2OCCO2)c1[N+](=O)[O-],6.8,35.9,0.1,-2.6,-9.1,-2.6
CSc1nccc(-c2ccc(S(=O)(=O)Nc3cc(C(F)(F)F)cc(C(F)(F)F)c3)s2)n1,-0.5,87.5*,0.3,-10.8,-4.8,-2.7
Cn1c(=O)c2c(O)c(Cc3ccccc3)c(=O)n(C)c2n(C)c1=O,-2.2,-10.8,-0.1,-29.2,-6.7,-4.3
CCOC(=O)NC(=O)CC#N,5.2,-5.9,-0.1,-33.9,-5.3,2.0
CCOC(=O)C(=CNNc1ccnc2cc(Cl)ccc12)C(=O)OCC,3.1,22.8,0.1,83.7*,-2.6,7.8
O=C(Oc1cccnc1)c1c(F)cccc1F,-4.4,2.8,-0.1,13.9,-2.8,6.0
Nc1nc(-c2cccc([N+](=O)[O-])c2)cs1,4.0,7.0,-0.2,14.7,-4.9,7.4
COC(=O)c1sccc1NNC(=O)CC#N,14.7,9.3,0.1,87.2*,-3.1,3.0
CC(=O)Nc1cccc(OCCCNC(=O)c2cc(-c3ccc(Cl)cc3)oc2C(F)(F)F)c1,-0.6,58.7,-0.7,-22.7,-8.1,-10.4
COC(=O)C1=CN2c3ccccc3SC2(C(=O)OC)C(C(=O)OC)=C1C(=O)OC (centres undefined),7.9,99.0*,-0.2,-75.0,-5.5,-0.3
C=CCn1c(SCC(=O)N2CCc3ccccc32)nnc1-c1ccc(Cl)cc1,-0.9,17.4,-0.4,-29.8,4.0,-0.5
COc1ccc(C(=O)N/N=C/c2cc(Cl)cc(Cl)c2O)cc1,-2.7,1.7,·,32.0,-1.6,-1.1
O=C(Oc1ccccc1N1CCOCC1)c1cccnc1Oc1ccccc1,7.3,0.6,1.3,79.2*,-5.1,0.3
CC(C)(C)S(=O)(=O)/C(C#N)=C/NN1CCCCC1,28.3,2.5,-0.6,35.3,-6.6,6.2
COC(=O)c1sccc1-c1ccc(CN2CCCc3cc(OC)ccc32)o1,-29.9,-4.5,-0.1,94.3*,-9.5,9.5
SMILES,Luminol counter,S1P1 ag,NOTCH ag,Nox1 inh,rat GALR2 agon,PME-1 Maybridge
CCN(c1ccccc1)S(=O)(=O)c1cc([N+](=O)[O-])ccc1N,2.9,99.8*,-0.6,-0.5,-7.2,8.0
COc1ccc(Br)c(C(=O)/C(C#N)=C/c2ccc(N(C)C)cc2)c1,24.1,1.3,-0.2,-2.7,-5.2,7.6
CN1c2ccccc2C(O)=C(C(=O)Nc2ccc(OC(F)(F)F)cc2)S1(=O)=O,-2.8,12.0,0.2,13.7,-6.0,-14.2
O=S1(=O)CCN(Cc2cc3ccccc3s2)CC1,1.4,-9.2,-0.6,-7.8,35.6*,-2.8
N/C(=N\OC(=O)c1cccc(Cl)c1)c1cccc(C(F)(F)F)c1,-6.3,98.6*,-0.4,16.9,-6.4,-1.9
O=c1c(=NO)c(=O)c2ccccc12,-6.9,1.9,2.3*,0.0,-8.4,4.5
CC1CN(c2ccccc2OC(=O)Nc2ccc(OC(F)(F)F)cc2)CC(C)O1 (centres undefined),15.0,4.1,-0.1,101.1*,-6.6,-12.4
CSC(/N=C(/N)C(F)(F)F)=C(C#N)C#N,-1.0,-11.2,-0.7,-46.3,-5.3,-2.2
Cc1c(C)n(Cc2ccc(Br)cc2)c(=O)n(Cc2ccc(Br)cc2)c1=O,2.6,102.3*,-0.3,-19.1,-10.4,1.9
O=C(NNc1ccc(-c2csnn2)cc1)c1ccc(Cl)cc1,75.1*,7.0,-0.2,56.5,4.7,6.4
O=C(Oc1ccccc1)c1cccnc1Oc1ccccc1,-9.5,-4.8,0.0,16.4,-6.4,4.4
Cc1ccc(-c2cc(Cc3ccncc3)c(=O)[nH]n2)cc1,-2.9,-16.1,·,8.1,-4.8,-0.1
Cn1c(-c2ccco2)n[nH]c1=S,0.8,0.2,-5.3,-36.5,-6.0,-2.3
Oc1c(Cl)cc(Cl)cc1/C=N/NC(=S)NNc1ccccc1,16.1,53.7,-0.3,59.0,-2.8,11.3
Cc1nnsc1C(=O)NCc1cc(F)cc2c1OCOC2,-3.8,4.3,-0.6,19.3,-2.6,8.0
CC1(C)c2cc(O)ccc2OC1N1CCOCC1 (centres undefined),96.0*,33.8,-0.2,85.3*,-5.2,5.0
O=S(=O)(Nc1ccccc1C(F)(F)F)c1ccc(-c2ccccn2)s1,-0.7,15.0,·,0.0,-8.9,22.0
O=C1c2ccccc2C(=O)N1CNc1ccc(N2CCOCC2)cc1,-4.2,-5.8,-0.1,97.6*,-5.7,5.4
Cn1nc(C(F)(F)F)c(-c2ccccc2)c1N1C(=O)C2C3C=CC(C3)C2C1=O (centres undefined),-2.0,86.0*,-0.4,-47.8,-6.5,1.9
O=C(NC(=O)N1CCCC1)C1CCN(c2cnc3ccccc3n2)CC1,-0.2,-13.8,-0.6,-56.8,-4.2,2.3
N#C/C(=N\Nc1ccccc1Cl)S(=O)(=O)c1ccc(Cl)cc1,4.0,111.5*,0.5,-39.5,-12.3,16.0
CC(=O)N(c1ccc(NS(=O)(=O)c2c(C)noc2C)cn1)S(=O)(=O)c1c(C)noc1C,-0.2,-13.1,·,-40.5,-4.9,2.8
CSc1nc(SC)c(C#N)c(-c2ccco2)n1,-7.6,-20.9,0.4,12.1,0.0,3.5
O=c1c2ccccc2nc(-c2ccco2)n1Cc1ccccc1,2.6,91.5*,-0.7,-80.9,-1.1,-3.0
Cn1c(-c2ccccn2)n[nH]c1=S,96.5*,87.6*,-0.4,-20.9,-9.9,1.0
Cn1c(=O)c2c(NCc3ccccc3)cc(=O)n(C)c2n(C)c1=O,3.8,-37.3,8.5*,-48.1,3.9,-0.5
Cc1csc(-c2nc(-c3ccc(C(F)(F)F)cc3)no2)c1,-0.6,85.7*,-3.7,-27.0,-6.6,-1.6
COc1cc([N+](=O)[O-])c(OC)cc1SCC(=O)NNC(=S)Nc1ccc(F)cc1,83.0*,12.6,-0.2,20.8,-3.5,9.1
COc1ccc(C(=O)NC(=Nc2c(C)cccc2C)SC)cc1,2.4,101.1*,-0.6,2.8,-9.6,-6.9
O=C(NNC(=S)Nc1cccc(C(F)(F)F)c1)c1sc2ccccc2c1Cl,12.8,96.1*,-0.3,32.4,-0.8,-21.6

# Source: PubChem BioAssay
